# Experimental data reported in ChEMBL document CHEMBL1961873, “Compounds: GSK PKIS; Assays: Nanosyn kinase panel” (2012).
# Several values for one entry are separate records, joined by “and”; a condition that tells them apart may be missing. Equal entries are not always repeated.
# Columns and labels:
# [1] = target: T1, Tyrosine-protein kinase receptor TYRO3 (Homo sapiens) (UniProt Q06418); conditions: at 1 µM
# T1 sequence (whole entry): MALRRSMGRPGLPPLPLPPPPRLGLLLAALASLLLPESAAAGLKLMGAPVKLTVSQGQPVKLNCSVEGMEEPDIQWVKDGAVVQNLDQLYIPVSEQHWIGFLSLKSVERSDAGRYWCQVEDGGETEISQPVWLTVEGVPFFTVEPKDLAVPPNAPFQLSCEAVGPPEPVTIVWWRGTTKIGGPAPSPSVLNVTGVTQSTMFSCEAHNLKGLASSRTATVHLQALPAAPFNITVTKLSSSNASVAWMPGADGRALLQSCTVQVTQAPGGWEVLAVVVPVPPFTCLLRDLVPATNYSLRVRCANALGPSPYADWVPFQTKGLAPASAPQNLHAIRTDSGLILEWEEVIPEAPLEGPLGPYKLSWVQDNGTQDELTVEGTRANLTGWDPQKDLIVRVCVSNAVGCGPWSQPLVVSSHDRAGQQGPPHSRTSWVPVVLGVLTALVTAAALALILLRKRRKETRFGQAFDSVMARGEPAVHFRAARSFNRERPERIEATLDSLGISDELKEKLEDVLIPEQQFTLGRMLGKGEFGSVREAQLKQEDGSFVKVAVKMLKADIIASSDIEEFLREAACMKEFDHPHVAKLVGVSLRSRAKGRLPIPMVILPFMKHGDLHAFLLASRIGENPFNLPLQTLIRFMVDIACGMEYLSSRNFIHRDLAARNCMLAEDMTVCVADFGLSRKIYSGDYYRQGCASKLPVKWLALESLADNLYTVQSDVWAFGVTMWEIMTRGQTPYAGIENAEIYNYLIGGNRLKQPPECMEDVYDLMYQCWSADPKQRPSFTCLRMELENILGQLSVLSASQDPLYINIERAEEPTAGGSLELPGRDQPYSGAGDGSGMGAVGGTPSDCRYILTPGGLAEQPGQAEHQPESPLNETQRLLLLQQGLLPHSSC
# [2] = target: Tyrosine-protein kinase Yes (Homo sapiens) (UniProt P07947); conditions: at 0.1 µM
# [3] = target: Tyrosine-protein kinase Yes (Homo sapiens) (UniProt P07947); conditions: at 1 µM
# [4] = target: T2, Tyrosine-protein kinase ZAP-70 (Homo sapiens) (UniProt P43403); conditions: at 0.1 µM
# T2 sequence (whole entry): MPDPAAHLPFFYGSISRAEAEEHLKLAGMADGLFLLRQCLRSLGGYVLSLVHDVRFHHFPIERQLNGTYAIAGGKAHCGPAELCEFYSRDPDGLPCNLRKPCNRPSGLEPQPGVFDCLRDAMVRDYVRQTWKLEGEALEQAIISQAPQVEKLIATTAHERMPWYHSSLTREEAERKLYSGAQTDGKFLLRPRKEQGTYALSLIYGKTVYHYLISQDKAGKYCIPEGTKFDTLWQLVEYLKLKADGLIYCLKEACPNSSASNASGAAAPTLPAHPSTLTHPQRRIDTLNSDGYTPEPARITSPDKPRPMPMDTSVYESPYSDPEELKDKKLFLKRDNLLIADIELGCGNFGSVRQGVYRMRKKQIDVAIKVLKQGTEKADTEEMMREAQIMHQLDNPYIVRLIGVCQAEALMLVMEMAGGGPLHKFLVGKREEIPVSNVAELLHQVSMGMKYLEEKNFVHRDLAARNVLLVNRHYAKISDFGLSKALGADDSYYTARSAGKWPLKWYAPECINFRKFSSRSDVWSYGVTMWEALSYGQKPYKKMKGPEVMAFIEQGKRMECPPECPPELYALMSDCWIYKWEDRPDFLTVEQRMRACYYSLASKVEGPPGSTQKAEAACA
# [5] = target: T2, Tyrosine-protein kinase ZAP-70 (Homo sapiens); conditions: at 1 µM
# [6] = target: Serine/threonine-protein kinase B-raf (Homo sapiens) (UniProt P15056); conditions: at 0.1 µM
# [7] = target: Serine/threonine-protein kinase B-raf (Homo sapiens) (UniProt P15056); conditions: at 1 µM
# [8] = test system: Serine/threonine-protein kinase B-raf (Homo sapiens), P15056 [V600E]; conditions: at 0.1 µM
# [9] = test system: Serine/threonine-protein kinase B-raf (Homo sapiens), P15056 [V600E]; conditions: at 1 µM
# [10] = target: RAF proto-oncogene serine/threonine-protein kinase (Homo sapiens) (UniProt P04049); conditions: at 0.1 µM;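 further: values are mean CRAF kinase inhibition from profiling of the GSK Published Kinase Inhibitor Set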
# Sequence of RAF proto-oncogene serine/threonine-protein kinase (Homo sapiens) (P04049 whole entry): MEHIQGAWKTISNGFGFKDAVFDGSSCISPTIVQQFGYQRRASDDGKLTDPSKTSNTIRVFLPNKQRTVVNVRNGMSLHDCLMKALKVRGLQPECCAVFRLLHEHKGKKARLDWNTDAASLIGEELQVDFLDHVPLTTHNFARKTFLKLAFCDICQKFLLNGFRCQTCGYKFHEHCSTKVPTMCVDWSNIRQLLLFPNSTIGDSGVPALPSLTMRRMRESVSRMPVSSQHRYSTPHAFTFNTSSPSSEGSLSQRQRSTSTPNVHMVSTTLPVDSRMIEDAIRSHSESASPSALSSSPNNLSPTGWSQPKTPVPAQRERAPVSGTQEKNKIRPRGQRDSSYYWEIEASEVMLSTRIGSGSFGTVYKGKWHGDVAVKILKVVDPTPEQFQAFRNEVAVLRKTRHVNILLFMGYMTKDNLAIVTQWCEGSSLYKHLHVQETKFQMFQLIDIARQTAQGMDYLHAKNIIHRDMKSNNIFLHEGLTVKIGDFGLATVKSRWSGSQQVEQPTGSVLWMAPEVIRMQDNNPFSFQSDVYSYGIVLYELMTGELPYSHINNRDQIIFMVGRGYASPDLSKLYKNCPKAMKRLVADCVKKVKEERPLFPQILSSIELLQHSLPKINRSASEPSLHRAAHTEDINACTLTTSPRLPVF
# Sequence of Serine/threonine-protein kinase B-raf (Homo sapiens), P15056 [V600E] (P15056 whole entry V600E): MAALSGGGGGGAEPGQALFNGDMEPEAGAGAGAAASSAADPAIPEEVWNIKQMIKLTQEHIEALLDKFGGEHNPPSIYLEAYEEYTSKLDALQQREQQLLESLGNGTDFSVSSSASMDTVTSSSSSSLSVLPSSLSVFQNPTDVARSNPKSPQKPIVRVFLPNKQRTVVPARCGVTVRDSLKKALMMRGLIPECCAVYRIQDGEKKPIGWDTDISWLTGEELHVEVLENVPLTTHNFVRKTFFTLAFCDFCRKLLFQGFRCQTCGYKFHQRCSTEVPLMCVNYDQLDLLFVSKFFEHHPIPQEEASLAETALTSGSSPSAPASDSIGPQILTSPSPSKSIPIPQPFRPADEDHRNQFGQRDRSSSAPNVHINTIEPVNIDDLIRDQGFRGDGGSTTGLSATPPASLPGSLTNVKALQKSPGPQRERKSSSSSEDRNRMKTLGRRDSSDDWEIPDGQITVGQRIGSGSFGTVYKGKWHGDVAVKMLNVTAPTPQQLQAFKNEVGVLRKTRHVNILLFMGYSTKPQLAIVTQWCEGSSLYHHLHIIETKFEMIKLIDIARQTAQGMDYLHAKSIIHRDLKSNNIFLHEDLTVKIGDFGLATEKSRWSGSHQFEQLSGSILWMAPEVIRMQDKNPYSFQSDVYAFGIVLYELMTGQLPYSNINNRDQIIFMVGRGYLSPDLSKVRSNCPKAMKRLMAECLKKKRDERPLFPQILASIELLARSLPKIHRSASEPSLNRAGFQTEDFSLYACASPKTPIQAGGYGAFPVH
# Sequence of Tyrosine-protein kinase Yes (Homo sapiens) (P07947 2-543 limits assumed): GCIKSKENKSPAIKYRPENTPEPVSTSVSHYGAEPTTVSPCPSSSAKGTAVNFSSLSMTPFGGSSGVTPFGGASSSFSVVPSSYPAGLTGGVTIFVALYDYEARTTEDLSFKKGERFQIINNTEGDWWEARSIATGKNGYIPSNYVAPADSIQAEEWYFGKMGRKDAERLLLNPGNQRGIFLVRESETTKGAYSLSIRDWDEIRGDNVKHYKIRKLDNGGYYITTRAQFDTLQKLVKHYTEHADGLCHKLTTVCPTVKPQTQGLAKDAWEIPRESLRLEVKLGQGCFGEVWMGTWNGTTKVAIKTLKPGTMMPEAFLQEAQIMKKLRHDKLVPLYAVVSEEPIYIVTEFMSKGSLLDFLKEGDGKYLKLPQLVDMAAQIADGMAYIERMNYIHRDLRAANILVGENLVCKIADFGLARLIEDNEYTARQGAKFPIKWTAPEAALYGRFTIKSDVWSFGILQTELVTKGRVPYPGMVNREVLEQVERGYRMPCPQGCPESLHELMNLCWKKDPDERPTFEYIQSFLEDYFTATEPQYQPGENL
# Sequence of Serine/threonine-protein kinase B-raf (Homo sapiens) (P15056 whole entry): as the sequence (P15056 whole entry V600E) above, with E600V counted along it
Structure (SMILES),inhibition [1],inhibition [2],inhibition [3],inhibition [4],inhibition [5],inhibition [6],inhibition [7],inhibition [8],inhibition [9],inhibition [10]
Cc1cc(O)cc(C)c1/C=C/c1cncc(C(N)=O)c1,6.32%,6.53%,32.2%,2.11%,2.46%,4.77%,11.2%,3.8%,8.78%,-1.23%
CNC(=O)c1sc(-n2cnc3cc(OC)c(OC)cc32)cc1OCc1ccccc1C(F)(F)F,3.54%,3.33%,6.76%,-0.03%,-1.04%,6.42%,6.14%,4.01%,4.66%,1.81%
CCn1c(-c2nonc2N)nc2cncc(C(=O)NCCNC)c21,5.41%,2.4%,5.52%,0.59%,1.01%,7.93%,7.26%,4.48%,4.42%,2.61%
O=C1Nc2ccccc2/C1=C1\CCc2cc(O)ccc21,18.8%,3.94%,13.6%,3.48%,7.74%,6.96%,9.83%,8.49%,8.96%,0.39%
CN1CCN(Cc2ccc(-c3cc4ncnc(Nc5ccc(OCc6cccc(F)c6)c(Cl)c5)c4s3)o2)CC1,12.4% and 17.4%,14% and 15.7%,58.6% and 60.3%,1.12% and 6.43%,7.67% and 11.7%,4.33% and 8.54%,5.51% and 9.42%,3.61% and 9.64%,4.75% and 9.2%,-0.28% and 16.3%
CN1CCC(C(=O)Nc2n[nH]c3nc(-c4ccc(O)cc4)c(Br)cc23)CC1,7.08% and 4.86%,4% and 0.88%,10.6% and 3.33%,-0.14% and 0.65%,2.21% and 2.11%,9.05% and 4.77%,16% and 14.5%,9.4% and 4.5%,13.8% and 8.76%,13% and -0.38%
CCN1CCC(C(=O)Nc2n[nH]c3nnc(-c4cccc(F)c4F)cc23)CC1,1.67%,2.36%,-0.1%,-1.24%,2.19%,-0.36%,0.01%,1.12%,1.24%,-4.36%
COc1cccc(Nc2nccc(-c3cnn4ncccc34)n2)c1,21.2%,3.57%,20.5%,2.31%,11.7%,5.24%,31.6%,4.52%,30.7%,2.53%
